# Reference: the supplement of paper PMC11732987, “Enantioselective OTUD7B fragment discovery through chemoproteomics screening and high-throughput optimisation” (Communications Chemistry, 2025)
# Values without a mark were called inactive.
# Experiments:
# Test in all cases: log2 ratio of Biotin-Ahx-Ub-VS probe labelling (fragment/DMSO); higher = less target engagement (more negative = stronger competition), active = hit call of the paper (q ≤ 0.05, log2 ratio ≤ -1)
# Conditions in all cases: compound concentration: 200 uM; treatment time: 3 h
# USP19 = target: T1, USP19 (UniProt O94966)
# T1 sequence (whole entry): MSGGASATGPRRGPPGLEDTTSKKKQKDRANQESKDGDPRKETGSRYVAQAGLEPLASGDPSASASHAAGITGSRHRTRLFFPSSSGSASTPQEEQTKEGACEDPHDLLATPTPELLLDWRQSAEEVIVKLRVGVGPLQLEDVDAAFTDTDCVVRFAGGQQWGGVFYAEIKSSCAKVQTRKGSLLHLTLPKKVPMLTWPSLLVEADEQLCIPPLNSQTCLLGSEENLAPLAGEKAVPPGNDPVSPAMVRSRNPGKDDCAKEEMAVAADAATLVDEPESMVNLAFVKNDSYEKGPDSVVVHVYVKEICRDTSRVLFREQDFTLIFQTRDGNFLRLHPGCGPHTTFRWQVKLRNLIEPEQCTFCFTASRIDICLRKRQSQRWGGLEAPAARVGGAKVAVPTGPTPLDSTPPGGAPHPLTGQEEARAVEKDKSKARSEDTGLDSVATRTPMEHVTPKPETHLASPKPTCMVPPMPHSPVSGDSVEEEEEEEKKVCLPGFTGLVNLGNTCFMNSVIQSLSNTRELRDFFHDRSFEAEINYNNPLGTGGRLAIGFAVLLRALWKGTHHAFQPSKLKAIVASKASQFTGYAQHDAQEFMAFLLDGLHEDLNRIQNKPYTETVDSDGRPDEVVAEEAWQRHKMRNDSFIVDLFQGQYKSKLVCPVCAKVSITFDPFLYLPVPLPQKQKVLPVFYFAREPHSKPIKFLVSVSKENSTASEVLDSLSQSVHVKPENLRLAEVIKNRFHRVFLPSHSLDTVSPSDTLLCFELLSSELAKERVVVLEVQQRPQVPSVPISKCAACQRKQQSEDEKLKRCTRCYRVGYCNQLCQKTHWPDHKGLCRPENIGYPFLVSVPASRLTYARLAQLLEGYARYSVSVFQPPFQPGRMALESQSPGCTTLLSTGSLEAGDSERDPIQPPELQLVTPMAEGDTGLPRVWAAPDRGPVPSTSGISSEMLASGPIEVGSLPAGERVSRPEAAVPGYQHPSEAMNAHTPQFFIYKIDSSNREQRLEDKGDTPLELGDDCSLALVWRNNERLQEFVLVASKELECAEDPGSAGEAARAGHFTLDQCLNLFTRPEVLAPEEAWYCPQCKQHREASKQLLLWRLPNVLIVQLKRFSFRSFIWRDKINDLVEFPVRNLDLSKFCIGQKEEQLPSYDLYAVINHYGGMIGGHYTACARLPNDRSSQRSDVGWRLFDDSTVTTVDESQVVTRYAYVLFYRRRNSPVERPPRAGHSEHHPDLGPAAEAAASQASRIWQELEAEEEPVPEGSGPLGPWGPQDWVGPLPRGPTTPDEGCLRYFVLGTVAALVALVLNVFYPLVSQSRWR
# Summary of the method: (§1)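 The table lists average log2 ratios of fragment over vehicle, from an unpaired t-test on global-median-normalised Spectronaut label-free quantities. Proteins with ≥2 unique peptides were used. Samples were HEK293T lysate (495 µg) treated in triplicate with fragment at 200 µM or vehicle for 3 h, then with Biotin-Ahx-Ub-VS (0.5 µM final) for 1 h, with labelled DUBs NeutrAvidin-enriched and run by diaPASEF LC-MS/MS.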
# USP24 = USP24 (UniProt Q9UPU5)
# Summary of the method: as §1
# USP25 = target: T2, USP25 (UniProt Q9UHP3)
# T2 sequence (whole entry): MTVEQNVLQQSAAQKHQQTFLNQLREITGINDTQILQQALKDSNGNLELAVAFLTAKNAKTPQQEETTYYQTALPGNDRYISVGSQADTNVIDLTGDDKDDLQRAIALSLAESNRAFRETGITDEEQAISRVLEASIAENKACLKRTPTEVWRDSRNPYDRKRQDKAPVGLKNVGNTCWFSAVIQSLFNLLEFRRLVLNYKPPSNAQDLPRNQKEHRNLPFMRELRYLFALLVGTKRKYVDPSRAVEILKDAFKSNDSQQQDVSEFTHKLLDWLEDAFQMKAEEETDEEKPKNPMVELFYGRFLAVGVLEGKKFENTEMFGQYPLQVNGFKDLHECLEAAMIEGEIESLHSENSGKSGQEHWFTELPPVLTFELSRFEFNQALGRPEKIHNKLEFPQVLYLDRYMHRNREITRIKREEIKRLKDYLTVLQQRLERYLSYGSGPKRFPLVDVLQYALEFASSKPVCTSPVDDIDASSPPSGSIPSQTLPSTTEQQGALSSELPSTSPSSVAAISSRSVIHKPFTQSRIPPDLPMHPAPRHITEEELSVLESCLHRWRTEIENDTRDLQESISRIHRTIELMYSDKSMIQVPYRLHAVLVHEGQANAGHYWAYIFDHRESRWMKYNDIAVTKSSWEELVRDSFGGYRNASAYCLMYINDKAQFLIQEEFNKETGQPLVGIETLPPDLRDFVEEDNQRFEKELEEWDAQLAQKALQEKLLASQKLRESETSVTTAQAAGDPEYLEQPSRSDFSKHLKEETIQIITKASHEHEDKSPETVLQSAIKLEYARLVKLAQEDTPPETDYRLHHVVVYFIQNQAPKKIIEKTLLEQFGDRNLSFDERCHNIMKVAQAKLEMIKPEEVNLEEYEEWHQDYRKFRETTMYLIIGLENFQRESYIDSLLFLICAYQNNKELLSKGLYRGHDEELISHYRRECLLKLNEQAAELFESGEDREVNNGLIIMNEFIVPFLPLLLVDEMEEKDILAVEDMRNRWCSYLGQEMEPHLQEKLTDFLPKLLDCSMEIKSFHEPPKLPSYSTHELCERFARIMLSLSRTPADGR
# Summary of the method: as §1
# USP28 = target: T3, USP28 (UniProt Q96RU2)
# T3 sequence (whole entry): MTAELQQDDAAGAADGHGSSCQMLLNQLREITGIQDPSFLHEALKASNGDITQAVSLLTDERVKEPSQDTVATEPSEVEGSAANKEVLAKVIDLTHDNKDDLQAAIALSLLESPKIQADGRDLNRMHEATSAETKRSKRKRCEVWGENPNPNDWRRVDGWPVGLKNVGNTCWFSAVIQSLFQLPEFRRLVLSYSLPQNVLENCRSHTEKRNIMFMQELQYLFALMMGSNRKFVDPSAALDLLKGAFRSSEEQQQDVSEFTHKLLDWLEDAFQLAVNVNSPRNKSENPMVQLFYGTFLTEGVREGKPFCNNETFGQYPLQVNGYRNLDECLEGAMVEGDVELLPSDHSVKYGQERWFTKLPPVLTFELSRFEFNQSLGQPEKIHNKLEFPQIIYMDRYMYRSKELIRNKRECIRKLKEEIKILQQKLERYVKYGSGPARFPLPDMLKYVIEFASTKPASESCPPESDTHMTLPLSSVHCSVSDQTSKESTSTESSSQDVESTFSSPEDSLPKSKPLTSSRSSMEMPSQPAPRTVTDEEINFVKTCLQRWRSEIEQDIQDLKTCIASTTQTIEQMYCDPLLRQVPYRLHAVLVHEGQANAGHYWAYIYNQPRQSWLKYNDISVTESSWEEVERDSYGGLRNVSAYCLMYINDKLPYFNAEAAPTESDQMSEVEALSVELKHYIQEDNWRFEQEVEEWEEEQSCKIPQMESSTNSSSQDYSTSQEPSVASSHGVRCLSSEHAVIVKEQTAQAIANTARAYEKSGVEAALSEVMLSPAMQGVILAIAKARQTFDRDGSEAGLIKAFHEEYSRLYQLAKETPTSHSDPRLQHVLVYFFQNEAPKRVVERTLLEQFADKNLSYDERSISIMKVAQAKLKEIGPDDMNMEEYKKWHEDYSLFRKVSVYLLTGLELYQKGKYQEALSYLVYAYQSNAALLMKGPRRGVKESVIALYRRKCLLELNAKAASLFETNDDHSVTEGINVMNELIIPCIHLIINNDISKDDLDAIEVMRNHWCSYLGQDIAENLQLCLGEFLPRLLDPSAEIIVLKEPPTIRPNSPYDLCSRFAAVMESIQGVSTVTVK
# Summary of the method: as §1
# USP24, sequence (Q9UPU5 whole entry): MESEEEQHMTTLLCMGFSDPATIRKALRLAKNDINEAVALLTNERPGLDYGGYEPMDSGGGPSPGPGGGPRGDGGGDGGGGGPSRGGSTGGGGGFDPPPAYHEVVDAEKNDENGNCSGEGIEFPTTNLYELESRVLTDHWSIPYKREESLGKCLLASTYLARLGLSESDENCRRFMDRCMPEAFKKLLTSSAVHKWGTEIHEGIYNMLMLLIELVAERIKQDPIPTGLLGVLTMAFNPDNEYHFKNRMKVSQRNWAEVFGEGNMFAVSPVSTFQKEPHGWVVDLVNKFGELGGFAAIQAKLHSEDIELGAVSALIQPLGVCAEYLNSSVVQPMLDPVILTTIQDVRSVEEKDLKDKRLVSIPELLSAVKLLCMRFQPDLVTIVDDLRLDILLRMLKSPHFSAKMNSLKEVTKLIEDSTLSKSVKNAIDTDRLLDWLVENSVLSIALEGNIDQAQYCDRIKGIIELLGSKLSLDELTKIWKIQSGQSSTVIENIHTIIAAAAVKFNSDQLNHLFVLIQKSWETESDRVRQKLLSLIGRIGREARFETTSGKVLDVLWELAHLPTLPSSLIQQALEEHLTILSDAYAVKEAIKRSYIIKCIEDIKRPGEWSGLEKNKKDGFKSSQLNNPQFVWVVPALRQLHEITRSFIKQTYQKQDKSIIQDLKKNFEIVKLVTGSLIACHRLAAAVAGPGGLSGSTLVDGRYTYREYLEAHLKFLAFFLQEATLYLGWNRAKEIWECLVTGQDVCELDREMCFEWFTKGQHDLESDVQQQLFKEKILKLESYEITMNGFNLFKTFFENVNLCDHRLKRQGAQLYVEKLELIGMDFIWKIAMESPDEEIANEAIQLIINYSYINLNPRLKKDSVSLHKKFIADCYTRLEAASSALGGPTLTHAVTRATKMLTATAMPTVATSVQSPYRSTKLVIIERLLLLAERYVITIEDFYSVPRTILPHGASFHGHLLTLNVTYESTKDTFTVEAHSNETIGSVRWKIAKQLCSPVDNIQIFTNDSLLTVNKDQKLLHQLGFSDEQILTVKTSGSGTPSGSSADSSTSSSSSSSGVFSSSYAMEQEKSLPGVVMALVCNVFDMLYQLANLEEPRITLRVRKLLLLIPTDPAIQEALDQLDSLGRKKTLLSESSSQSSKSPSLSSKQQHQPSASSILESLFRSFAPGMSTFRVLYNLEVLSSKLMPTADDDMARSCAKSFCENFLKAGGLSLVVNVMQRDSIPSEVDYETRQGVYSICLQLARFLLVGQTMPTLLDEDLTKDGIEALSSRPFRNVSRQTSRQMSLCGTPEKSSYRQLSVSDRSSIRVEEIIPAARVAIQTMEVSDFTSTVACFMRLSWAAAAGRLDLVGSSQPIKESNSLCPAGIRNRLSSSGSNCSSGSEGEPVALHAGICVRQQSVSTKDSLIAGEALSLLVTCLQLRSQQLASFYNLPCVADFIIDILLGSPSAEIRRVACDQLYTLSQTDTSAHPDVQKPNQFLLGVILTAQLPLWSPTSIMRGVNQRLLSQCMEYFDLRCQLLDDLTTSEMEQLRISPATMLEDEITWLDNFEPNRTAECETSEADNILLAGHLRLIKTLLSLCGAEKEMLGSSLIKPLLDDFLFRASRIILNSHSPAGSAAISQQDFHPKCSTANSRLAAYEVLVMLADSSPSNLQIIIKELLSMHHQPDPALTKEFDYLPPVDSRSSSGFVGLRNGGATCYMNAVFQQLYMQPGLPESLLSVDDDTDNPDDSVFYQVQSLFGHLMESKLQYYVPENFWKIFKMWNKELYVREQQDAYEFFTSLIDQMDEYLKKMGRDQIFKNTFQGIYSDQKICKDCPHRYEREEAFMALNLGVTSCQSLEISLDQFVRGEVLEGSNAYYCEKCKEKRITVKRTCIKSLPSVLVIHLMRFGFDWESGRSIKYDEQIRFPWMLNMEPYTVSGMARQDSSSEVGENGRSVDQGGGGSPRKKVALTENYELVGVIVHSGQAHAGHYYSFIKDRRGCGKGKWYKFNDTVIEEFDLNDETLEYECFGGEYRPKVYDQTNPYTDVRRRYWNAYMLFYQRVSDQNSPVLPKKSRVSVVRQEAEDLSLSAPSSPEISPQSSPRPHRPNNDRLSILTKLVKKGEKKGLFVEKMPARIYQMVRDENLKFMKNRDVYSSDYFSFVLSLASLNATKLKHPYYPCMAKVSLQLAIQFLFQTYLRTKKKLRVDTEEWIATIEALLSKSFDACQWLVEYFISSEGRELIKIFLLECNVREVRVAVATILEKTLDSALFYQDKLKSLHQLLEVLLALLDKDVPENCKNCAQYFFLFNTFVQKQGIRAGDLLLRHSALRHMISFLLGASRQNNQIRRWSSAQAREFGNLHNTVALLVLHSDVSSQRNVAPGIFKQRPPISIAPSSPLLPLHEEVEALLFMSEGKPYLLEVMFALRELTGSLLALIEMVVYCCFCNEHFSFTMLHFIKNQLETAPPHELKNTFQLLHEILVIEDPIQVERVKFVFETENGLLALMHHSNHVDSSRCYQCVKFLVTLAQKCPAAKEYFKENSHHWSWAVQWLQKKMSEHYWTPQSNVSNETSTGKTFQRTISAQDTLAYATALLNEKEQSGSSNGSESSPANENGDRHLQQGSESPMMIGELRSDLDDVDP
compound,measurement,setting,value
Cn1cc(CN(Cc2ccc(Cl)cc2)C(=O)CCl)cn1,log2 ratio of Biotin-Ahx-Ub-VS probe labelling,USP19,-0.653
same,log2 ratio of Biotin-Ahx-Ub-VS probe labelling,USP24,-1.49 (active)
same,log2 ratio of Biotin-Ahx-Ub-VS probe labelling,USP25,-0.161
same,log2 ratio of Biotin-Ahx-Ub-VS probe labelling,USP28,-0.648
